# The whole screen tested about 63,000 compounds, of which about 1,100 (1.7%) were called active. Only a selection was taken, and actives are over-represented in it overall. Results with a measured potency or affinity are listed apart. Unmarked numbers belong to inactive results. No stated cut-off is given here; in the data, active means cytotoxicity above about 50%; inactive means the rest.
# Assay: cytotoxicity in HPDE-C7 cells, cell-based, fluorescence, HTS (AID 430);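 further: cells exposed to compound for 48 hours before viability readout; 0% = vehicle and 100% = reference cytotoxic drug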
# Details: HPDE-C7 pancreatic duct cells viability, at 10 µM, stronger effect = higher value
row,Structure (SMILES),cytotoxicity
1,CCCOc1c(OC)cccc1C1CC(=O)Nc2cc(OC)c(OC)c(OC)c21 (stereo not drawn),10.7%
2,COc1ccc(Cl)cc1S(=O)(=O)N1CCN(C)CC1,-4.6%
3,O=C(Nc1ccc(N2CCCCC2)cc1)c1ccc(F)cc1,23.5%
4,O=C(O)C1CCC(CNCc2cccnc2)CC1 (stereo not drawn),-8.3%
5,COc1ccc(OC)c(NS(=O)(=O)c2ccc(N3CCCC3=O)cc2)c1,75.9% (active)
6,COc1ccc(C(C)=O)cc1COC(=O)c1cc(C)oc1C,2.5%
7,CC1(C)Cc2c(C#N)c(N3CCOCC3)nc(Cc3ccccc3)c2CO1,46.8%
8,CC1=C(C#N)C(c2cn(-c3ccccc3)nc2-c2cccs2)C(C#N)=C(C)N1,41.2%
9,O=C(COC(=O)c1ccccc1NC(=O)c1ccco1)Nc1ccc2c(c1)OCO2,-13.5%
10,O=C(Nc1cc(C(=O)N2CCOCC2)cc(C(=O)N2CCOCC2)c1)c1cc(F)c(F)cc1Cl,-14.6%
11,COc1cc(NS(=O)(=O)c2ccc(C)cc2C)cc(OC)c1OC,37%
12,COc1ccc(OC)c(S(=O)(=O)N(C)CC(=O)Nc2ccc3c(c2)OCCO3)c1,-1.4%
13,Cc1nn(-c2ccccc2)c(C)c1C(=O)OC/C(O)=C(\C#N)c1nc2ccccc2[nH]1,7.4%
14,COc1ccc(C)cc1NC(=O)COCC(=O)O,-11.8%
15,Cc1csc(C(C#N)C(=O)c2ccncc2)n1 (stereo not drawn),-11%
16,CCOc1ccc(N2CC(C(=O)NCCc3ccc(OC)c(OC)c3)CC2=O)cc1 (stereo not drawn),5.7%
17,Cc1ccc(C2C(C#N)=C(N)Oc3nc(-c4ccccc4)[nH]c32)o1 (stereo not drawn),-2.4%
18,CCOC(=O)c1c(C)oc2c1c(C=NCC1CCCO1)c(O)c1ccccc12 (stereo not drawn),-16.9%
19,COc1cc(C)c(C(C)C)cc1S(=O)(=O)N1CCN(C)CC1,-22.7%
20,CCCCCn1c(N)c(C#N)c2nc3ccccc3nc21,3.3%
21,CC12CC(NC(=O)N1c1cccc(C(=O)NCc3ccc4c(c3)OCO4)c1)c1cc(Cl)ccc1O2 (stereo not drawn),27.3%
22,CN(C)CCNc1nc(-c2ccco2)c2c(c1C#N)CC(C)(C)OC2,2.7%
23,CCNc1ccc(C(=O)OCC)cc1NC(=O)c1cccc(N(C)C)c1,54.6% (active)
24,COc1ccc(OC)c(NC(=O)CN(c2ccc(C)cc2)S(=O)(=O)c2c(C)noc2C)c1,4.3%

row,Structure (SMILES),cytotoxicity
1,CCOC(=O)CSc1nnc2n(Cc3ccccc3)c(=O)c3c4c(sc3n12)CCC4,22.6%
2,COc1ccc(C(=O)c2coc3ccc(O)c(CN4CCCCC4)c23)cc1,14.9%
3,Cc1ccc2oc(-c3ccc(NC(=O)c4cccnc4)cc3)nc2c1,51.4% (active)
4,Cc1nn(Cc2ccc(Cl)cc2)c(C)c1NC(=O)c1cc(-c2ccc3c(c2)OCO3)on1,35.4%
5,CC(=O)c1c(C)[nH]c(C)c1C(C)=O,-8.7%
6,CC1(C)CC(=O)C2=C(C1)NC(SCC(=O)Nc1ccccc1)=C(C#N)C2c1ccco1 (stereo not drawn),-16.1%
7,CCC(=O)c1ccc(O)cc1,-18.7%
8,Cc1cccc(-n2c(SCC(=O)Nc3ccc4c(c3)OCO4)nnc2-c2ccoc2C)c1,65.5% (active)
9,O=C(Nc1ccc2c(c1)oc1ccccc12)c1ccc(Br)o1,3.1%
10,C=CCNC(=O)CCCCC(=O)NCC=C,-16.1%
11,Cc1cc(=O)[nH]c(SCc2cccc(Br)c2)n1,2.7%
12,OCCNCC(O)Cn1ccc2ccccc21 (stereo not drawn),-15.1%
13,Cc1cccc(C)c1NC(=O)C(c1ccccc1)N1CCC2(CC1)OCCO2 (stereo not drawn),9.2%
14,CCOC(=O)COc1cccc2c(=O)n(CC(=O)NCc3ccc4c(c3)OCO4)ccc12,60.6% (active)
15,COc1ccc(C2CC(c3ccccc3)Nc3nc(NC(=O)c4cccs4)nn32)cc1 (stereo not drawn),-3.4%
16,COc1ccc(CNC(=O)c2cc(-c3ccccc3O)n[nH]2)cc1,-14.7%
17,O=C(O)C1CC=CCC1C(=O)Nc1ccc(S(=O)(=O)N2CCCc3ccccc32)cc1 (stereo not drawn),30.6%
18,COc1cc(C(=O)N2CCN(c3ccc(C)cc3C)CC2)cc(OC)c1OC,53.4% (active)
19,O=C1c2ccccc2C(=O)N1CC#CCN1CCN(C2CCCCC2)CC1,2.6%
20,Cc1ccc(C(=O)Nc2cccc(C(=O)NCc3ccco3)c2)cc1,62.7% (active)
21,CNC(=O)c1ccccc1NC(=O)c1c(O)c2c([nH]c1=O)CCCC2,0%
22,CC(=NCC1CCCO1)C1=C(O)CC(C)(C)CC1=O (stereo not drawn),-12.6%
23,CC(C)NC(=O)Cn1c(SCC(=O)N2CCc3ccccc3C2)nc2ccccc21,129% (active)
24,COc1ccc(C)cc1S(=O)(=O)N(CC(=O)O)c1ccccc1,-0.9%

# From PubChem BioAssay AID430 (Sanford-Burnham Center for Chemical Genomics, 2006)
